Source: PubChem (National Center for Advancing Translational Sciences (NCATS))
Rows were chosen to be rich in hits. Some 10% of all compounds tested hit in one or more screens of this group.
KinaseGlo FLuc – blocks Kinase-Glo luciferase, a counter-screen artifact | Kinase-Glo luciferase, ATP luminescence, 8 min | Potency, µM (top dose mostly 38.3 µM), for inactives: at the top dose activity change, negative = inhibition, hits mostly inhibitors | actives 0.28% (n = 200,000) | AID 1379; active = well fitted inhibition curve with a large enough effect; inconclusive = small, poorly fitted or top-dose-only effect; also: potency is read from the fitted curve at half-maximal effect; nearly all actives have a fitted effect of over 60% in size
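Kinase-Glo luciferase light output from ATP and luciferin was measured with 10 uM ATP, within the enzyme's linear range. Buffer: 50 mM imidazole pH 7.2, 50 mM KCl, 7 mM MgCl2, 0.01% Tween 20, 0.05% BSA; luminescence read after 8 min at ambient temperature.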
HPGD block – blocks human HPGD enzyme activity. P15428. purified HPGD, NADH fluorescence kinetic, PGE2 substrate. Potency, µM, without a hit: at the highest dose activity change, negative = inhibition, most hits filed as inhibitors. actives 4.3% (n = 150,000); also: potency is read from the fitted curve at half-maximal effect
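20 nM HPGD preincubated 15 min at room temperature with compound in 50 mM Tris-HCl pH 8, 0.01% Tween 20. Started with 1 mM NAD+ and 30 uM prostaglandin E2; NADH fluorescence (360/450 nm) read 5 times over 30-s intervals, last minus first.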
Lamin A splicing – modulators of lamin A splicing. Potency, µM (highest dose often 46.1 µM), for the others: at the highest dose ratio change, negative = inhibition, actives largely listed as inhibitors. AID 1487. actives 0.01% (n = 200,000). HeLa LMNA splicing GFP/RFP minigene ratio, 48 h; active = well fitted inhibition curve with a large enough effect in the signal ratio, with a control signal flat, not every such curve was filed as active; inconclusive = small, poorly fitted or top-dose-only effect, or effect the other way, or a change in a side signal; the % refers to the signal ratio; also: potency is read from the fitted curve at half-maximal effect
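Read-out is the ratio of GFP to DsRed2 object intensity, acquired by 488 nm laser-scanning cytometry on HeLa lamin A-EGFP minigene reporter cells. Compound incubation 48 hrs at 37 °C in Opti-MEM with 2% FBS; DMSO 0.5% final.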
PNC assembly inh – inhibitors of perinucleolar compartment assembly; actives 3.1% (n = 140,000); AID 2417; activity change (PNC), negative = inhibition, % at 10 µM; PC3M PTB-GFP, PNC prevalence imaging, 16 h; active compounds read low;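 active = readout at or below -70, meaning at least 70% loss of cells showing the perinucleolar compartment, a nuclear body marking cancer cells; inconclusive = readout between -30 and a set limit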;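 also: plate controls were DMSO wells for no effect and camptothecin positive control wells for full effect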
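PC3M cells stably expressing PTB-GFP, 750–1000 cells/well, treated 16 h at 37 °C with compound (23 nl of library stock), in duplicate. After paraformaldehyde fixation and Hoechst stain, imaged at 20x; PNC prevalence scored by image analysis.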
ALDH1A1 inh – inhibitors of human aldehyde dehydrogenase 1A1; P00352; Purified ALDH1A1, NADH fluorescence, propionaldehyde substrate; Potency, µM (series often up to 75.3 µM), inactives show top-dose activity, negative = inhibition, most hits filed as inhibitors; actives 7.3% (n = 220,000); AID 1030;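 also: potency is read from the fitted curve at half-maximal effect; plate controls were no enzyme wells and a reference inhibitor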
Target sequence (P00352 whole entry, looked up): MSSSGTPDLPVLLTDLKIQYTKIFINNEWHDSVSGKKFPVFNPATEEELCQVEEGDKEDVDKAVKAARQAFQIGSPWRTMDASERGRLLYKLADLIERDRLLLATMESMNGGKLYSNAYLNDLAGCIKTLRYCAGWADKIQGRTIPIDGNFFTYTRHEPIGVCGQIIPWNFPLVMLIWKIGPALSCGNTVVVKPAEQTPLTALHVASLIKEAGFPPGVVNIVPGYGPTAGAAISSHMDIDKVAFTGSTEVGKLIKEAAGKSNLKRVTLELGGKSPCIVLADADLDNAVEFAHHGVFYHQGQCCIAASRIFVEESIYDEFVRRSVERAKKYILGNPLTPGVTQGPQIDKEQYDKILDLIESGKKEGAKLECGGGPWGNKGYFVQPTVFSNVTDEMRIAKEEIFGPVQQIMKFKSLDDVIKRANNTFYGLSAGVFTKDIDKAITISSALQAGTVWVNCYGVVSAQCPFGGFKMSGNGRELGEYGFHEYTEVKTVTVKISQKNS
* marks the source's active call; other numbers are inactive results; i = inactive; ? = inconclusive; . = no result shown; [ ] = another dose, or the depositor's remark. Unless noted, calls follow the shape of the dose curve; as a rule, active = well fitted inhibition curve with a large enough effect (not every such curve was filed as active); inconclusive = small, poorly fitted or top-dose-only effect, or another doubt; inactive = no such curve, though single readings can be large or run the other way. Unless noted, % is scaled to controls: 0 for no effect and ±100 for the full control effect.

SMILES | KinaseGlo FLuc | HPGD block | Lamin A splicing | PNC assembly inh | ALDH1A1 inh
COC(=O)N[C@@H](c1cccc(C)c1)C(C(C)=O)C(=O)OC (some centres undefined) | 0% | -11% | . | . | 15%
Cc1nn(-c2ccccc2)c(C)c1/C=N/n1c(-c2ccc(Cl)cc2)n[nH]c1=S | 1% | ? | -20% | 12 | ?
C/C(=N/NC1=NCCN1)c1cn(C2=NCCN2)nc1C | -7%[7.66 µM] | -5% | . | . | -9%[13.5 µM]
COc1ccc(-c2nn3c(-c4ccc(F)cc4)nnc3s2)cc1 | -1% | -23% | 10% | 34 | ?
CCOC(=O)C1CCCN(C2CC(=O)N(c3ccc(N4C(=O)CC(N5CCCC(C(=O)OCC)C5)C4=O)cc3)C2=O)C1 (centres undefined) | -1% | . | . | . | 3.2µM*
O=[N+]([O-])c1cccc(Cl)c1NCCNS(=O)(=O)c1ccccc1 | 5% | -24% | -3% | ? | 11µM*
O=C(O)C[C@H](NC(=O)CP(=O)(O)O)C(=O)O.[NH-][C@@H]1CCCC[C@@H]1[NH-].[Pt] | -4%[7.66 µM] | 2% | . | . | 8%[13.5 µM]
Cc1ccc(S(=O)(=O)NCCc2csc(-c3cccc(F)c3)n2)cc1 | . | . | -2%[46 µM] | . | .
CSc1nsc(/C=C/Nc2ccc(F)cc2F)c1C#N | 4% | . | ? | . | 8.9µM*
COc1ccc(CNC(=O)CN(Cc2ccc(OC)cc2)C(=O)c2csnn2)cc1 | 0% | . | . | . | 2.2µM*
COc1ccc(N=C2NN=C(c3c(C)[nH]c4ccccc34)CS2)cc1 | 2% | -23% | ? | -21 | 14µM*
COc1ccc(Cn2nnnc2C(c2ccc(N(C)C)cc2)N2CCC(C)CC2)cc1 (centres undefined) | -3% | -15% | 6% | 18 | 25µM*
C/C(=N\NC(=O)C1(C)CC1(Br)Br)c1ccc([N+](=O)[O-])cc1 (centres undefined) | 3% | . | 16%[46 µM] | . | -3%
CCC(C)NC(=O)C1c2cc(OC)c(OC)cc2C(=O)N(C)C1c1cccs1 (centres undefined) | 0% | -10% | 4% | 10 | -1%
COc1ccc(CCN(C)CCc2ccc(OC)c(OC)c2)cc1OC | -3% | -13% | -12% | . | -6%
Cc1nc(CNS(=O)(=O)c2cc(C)c(C)cc2C)cs1 | 4% | -9% | -2% | -23 | 13µM*
CCOC(=O)C1CCN(C(c2ccccc2)c2c(O)cc(C)n(Cc3ccco3)c2=O)CC1 (centres undefined) | . | . | -15%[46 µM] | . | .
CNC(=O)c1ccc(Oc2ccc(C(=O)NC)cc2)cc1 | -6% | 2.5µM* | 5% | -2 | -12%
COc1ccccc1CN1CCCC2(CCN(C(=O)c3cnccn3)CC2)C1 | -2% | -5% | . | . | -6%
COc1ccccc1C1(CC(=O)N2CCCCC2)CCOC(C(C)C)C1 (centres undefined) | -6% | 25µM* | ? | -16 | 1%
COc1ccc(C(C)=O)cc1COC(=O)c1ccc(N)c([N+](=O)[O-])c1 | 2% | . | -9%[46 µM] | . | 10µM*
COc1ccc(OC)c2sc(N(Cc3cccnc3)C(=O)c3ccc(C(C)=O)cc3)nc12 | . | . | -10%[46 µM] | . | .
CCCCN1CCc2c([nH]c3c(C)cccc23)C1=O | 12% | -24% | 9% | -87* | ?
COc1ccc2c(c1)C(c1ccccc1C)CC(=O)O2 (centres undefined) | -11%[39.9 µM] | ? | . | . | 32µM*
COc1ccccc1CNC(=O)c1ccc2c(=O)n(CCCN3CCCC3=O)c(=S)[nH]c2c1 | -4% | . | ? | . | 2µM*
SMILES | KinaseGlo FLuc | HPGD block | Lamin A splicing | PNC assembly inh | ALDH1A1 inh
CCN(Cc1ccccc1)C(=O)c1ccc(CNS(=O)(=O)c2ccc(C)cc2)cc1 | 3% | ? | ? | ? | 2µM*
COc1ccccc1NC(=O)Nc1nc(-c2cccnc2)nc2ccccc12 | 0% | -7% | ? | . | 7%
CC1CCC/C(=C\Nc2ccc3c(c2)OCO3)C1=O (centres undefined) | -20% | ? | 3% | 18 | 13µM*
O=C1CCCC/C1=C/Nc1cccc(C(F)(F)F)c1 | -6% | . | . | . | ?
CN1C(=O)/C(=C2\SC(=S)N(C(CCC(=O)O)C(=O)O)C2=O)c2ccccc21 (centres undefined) | -21% | 28µM* | 0% | 44 | 1.1µM*
C=CCN1C(=O)C(CC(C)C)NC1=S (centres undefined) | 1%[39.9 µM] | -4% | . | . | 7%
